# In PubChem BioAssay AID1159580 (chemical genetic matrix, 2015):
# Where “and” joins values, the source holds several entries; their conditions need not be identical. Equal values may be shown once. The campaign covered roughly 5,500 compounds. About 2,000 (36%) were called active. Inconclusive results (about 18%) are left out. Cut-off read from the data, not from the text of the source: active = normalized growth mostly below about 0.91 (no sharp cut-off); inconclusive = no clear call, values can overlap the other calls; inactive = mostly above about 0.92. The list shows a part of the results.
# Experiment: chemical genetic growth profiling, strain panel (AID 1159580);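 note: tested at 20 µM; growth read once vehicle control cultures reached saturation at 30 °C; 1 = growth at the plate median or of vehicle wells; lower values mean less growth of the strain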
# Details: S. cerevisiae deletion strains, growth OD
smiles,measurement,setting,value
O=C(/C=C/c1ccccc1)c1ccc(O)cc1,normalized growth,"locus YAL013W, strain DEP1, stronger effect = lower value",0.736 (active)
same,normalized growth,"locus YAL021C, strain ccr4, stronger effect = lower value",0.633 (active)
same,normalized growth,"locus YAL026C, strain drs2, stronger effect = lower value",0.192 (active)
same,normalized growth,"locus YAL030W, strain snc1, stronger effect = lower value",0.247 (active)
same,normalized growth,"locus YBL061C, strain skt5, stronger effect = lower value",0.263 (active)
same,normalized growth,"locus YBR009C, strain hhf1, stronger effect = lower value",0.0771 (active)
same,normalized growth,"locus YBR021W, strain FUR4, stronger effect = lower value",0.891 (inactive)
same,normalized growth,"locus YBR023C, strain chs3, stronger effect = lower value",0.399 (active)
same,normalized growth,"locus YBR171W, strain sec66, stronger effect = lower value",0.112 (active)
same,normalized growth,"locus YBR229C, strain ROT2, stronger effect = lower value",0.887 (active)
same,normalized growth,"locus YBR231C, strain swc5, stronger effect = lower value",0.315 (active)
same,normalized growth,"locus YBR279W, strain paf1, stronger effect = lower value",0.494 (active)
same,normalized growth,"locus YCL011C, strain gbp2, stronger effect = lower value",0.1 (active)
same,normalized growth,"locus YCL016C, strain dcc1, stronger effect = lower value",0.2 (active)
same,normalized growth,"locus YCL029C, strain bik1, stronger effect = lower value",0.831 (active)
same,normalized growth,"locus YCL061C, strain MRC1, stronger effect = lower value",0.102 (active)
same,normalized growth,"locus YCL069W, strain vba3, stronger effect = lower value",0.218 (active)
same,normalized growth,"locus YCR088W, strain abp1, stronger effect = lower value",0.157 (active)
same,normalized growth,"locus YDL005C, strain med2, stronger effect = lower value",0.64 (active)
same,normalized growth,"locus YDL035C, strain GPR1, stronger effect = lower value",0.723 (active)
same,normalized growth,"locus YDL040C, strain nat1, stronger effect = lower value",0.706 (active)
same,normalized growth,"locus YDL074C, strain BRE1, stronger effect = lower value",0.593 (active)
same,normalized growth,"locus YDL101C, strain DUN1, stronger effect = lower value",0.618 (active)
same,normalized growth,"locus YDL134C, strain PPH21, stronger effect = lower value",0.661 (active)
same,normalized growth,"locus YDL185W, strain tfp1, stronger effect = lower value",0.817 (active)
same,normalized growth,"locus YDL192W, strain arf1, stronger effect = lower value",0.726 (active)
same,normalized growth,"locus YDR001C, strain nth1, stronger effect = lower value",0.316 (active)
same,normalized growth,"locus YDR069C, strain doa4, stronger effect = lower value",0.742 (active)
same,normalized growth,"locus YDR101C, strain arx1, stronger effect = lower value",0.88 (active)
same,normalized growth,"locus YDR137W, strain rgp1, stronger effect = lower value",0.198 (active)
same,normalized growth,"locus YDR150W, strain NUM1, stronger effect = lower value",0.87 (active)
same,normalized growth,"locus YDR159W, strain sac3, stronger effect = lower value",0.26 (active)
same,normalized growth,"locus YDR162C, strain NBP2, stronger effect = lower value",0.182 (active)
same,normalized growth,"locus YDR195W, strain ref2",0.22 (active)
same,normalized growth,"locus YDR297W, strain sur2, stronger effect = lower value",0.19 (active)
same,normalized growth,"locus YDR318W, strain mcm21, stronger effect = lower value",0.788 (active)
same,normalized growth,"locus YDR334W, strain swr1, stronger effect = lower value",0.185 (active)
same,normalized growth,"locus YDR335W, strain msn5, stronger effect = lower value",0.16 (active)
same,normalized growth,"locus YDR388W, stronger effect = lower value",0.863 (active)
same,normalized growth,"locus YDR392W, strain spt3, stronger effect = lower value",0.0785 (active)
same,normalized growth,"locus YDR502C, strain sam2, stronger effect = lower value",0.758 (active)
same,normalized growth,"locus YEL003W, strain gim4, stronger effect = lower value",0.0639 (active)
same,normalized growth,"locus YEL037C, strain rad23, stronger effect = lower value",0.602 (active)
same,normalized growth,"locus YEL061C, strain CIN8 (second series), stronger effect = lower value",0.0689 (active)
same,normalized growth,"locus YEL061C, strain CIN8, stronger effect = lower value",0.506 (active)
same,normalized growth,"locus YER015W, strain faa2, stronger effect = lower value",0.264 (active)
same,normalized growth,"locus YER016W, strain bim1, stronger effect = lower value",0.176 (active)
same,normalized growth,"locus YER110C, stronger effect = lower value",0.89 (active)
same,normalized growth,"locus YER111C, strain swi4, stronger effect = lower value",0.124 (active)
same,normalized growth,"locus YER155C, strain BEM2 (second series), stronger effect = lower value",0.093 (active)
same,normalized growth,"locus YER155C, strain BEM2, stronger effect = lower value",0.568 (active)
same,normalized growth,"locus YER167W, strain BCK2, stronger effect = lower value",0.74 (active)
same,normalized growth,"locus YFR010W, strain ubp6, stronger effect = lower value",0.648 (active)
same,normalized growth,"locus YGL078C, strain dbp3, stronger effect = lower value",0.926 (inactive)
same,normalized growth,"locus YGL086W, strain mad1, stronger effect = lower value",0.733 (active)
same,normalized growth,"locus YGL167C, strain pmr1, stronger effect = lower value",0.83 (active)
same,normalized growth,"locus YGL173C, strain kem1, stronger effect = lower value",0.403 (active)
same,normalized growth,"locus YGL227W, strain vid30, stronger effect = lower value",0.0651 (active)
same,normalized growth,"locus YGL240W, strain doc1, stronger effect = lower value",0.358 (active)
same,normalized growth,"locus YGL248W, strain PDE1, stronger effect = lower value",0.716 (active)
same,normalized growth,"locus YGL253W, strain hxk2, stronger effect = lower value",0.177 (active)
same,normalized growth,"locus YGR078C, strain PAC10, stronger effect = lower value",0.429 (active)
same,normalized growth,"locus YGR135W, strain pre9, stronger effect = lower value",0.771 (active)
same,normalized growth,"locus YGR229C, strain SMI1, stronger effect = lower value",0.253 (active)
same,normalized growth,"locus YGR252W, strain gcn5, stronger effect = lower value",0.648 (active)
same,normalized growth,"locus YHR013C, strain ard1, stronger effect = lower value",0.353 (active)
same,normalized growth,"locus YHR027C, strain rpn1, stronger effect = lower value",0.51 (active)
same,normalized growth,"locus YHR030C, strain SLT2, stronger effect = lower value",0.38 (active) and 0.945 (inactive)
same,normalized growth,"locus YHR079C, strain IRE1 (second series), stronger effect = lower value",0.494 (active)
same,normalized growth,"locus YHR079C, strain IRE1, stronger effect = lower value",0.788 (active)
same,normalized growth,"locus YHR094C, strain hxt1, stronger effect = lower value",0.944 (inactive)
same,normalized growth,"locus YHR129C, strain ARP1, stronger effect = lower value",0.635 (active)
same,normalized growth,"locus YHR142W, strain chs7, stronger effect = lower value",0.113 (active)
same,normalized growth,"locus YHR200W, strain rpn10, stronger effect = lower value",0.898 (active)
same,normalized growth,"locus YIL066C, strain RNR3, stronger effect = lower value",0.515 (active)
same,normalized growth,"locus YIL073C, strain SPO22, stronger effect = lower value",0.7 (inactive)
same,normalized growth,"locus YIL125W, strain kgd1, stronger effect = lower value",0.931 (active)
same,normalized growth,"locus YIR030C, strain dcg1, stronger effect = lower value",0.853 (active)
same,normalized growth,"locus YJL092W, strain hpr5, stronger effect = lower value",0.299 (active)
same,normalized growth,"locus YJL095W, strain BCK1 (second series), stronger effect = lower value",0.0714 (active)
same,normalized growth,"locus YJL095W, strain BCK1, stronger effect = lower value",0.205 (active) and 0.945 (inactive)
same,normalized growth,"locus YJL115W, strain asf1, stronger effect = lower value",0.444 (active)
same,normalized growth,"locus YJL129C, strain trk1, stronger effect = lower value",0.209 (active)
same,normalized growth,"locus YJL134W, strain LCB3, stronger effect = lower value",0.93 (inactive)
same,normalized growth,"locus YJL154C, strain vps35, stronger effect = lower value",0.678 (active)
same,normalized growth,"locus YJL164C, strain tpk1, stronger effect = lower value",0.162 (active)
same,normalized growth,"locus YJL166W, strain qcr8, stronger effect = lower value",0.0857 (active)
same,normalized growth,"locus YJL168C, strain set2, stronger effect = lower value",0.913 (active)
same,normalized growth,"locus YJL187C, strain SWE1 (second series), stronger effect = lower value",0.697 (active)
same,normalized growth,"locus YJR043C, strain POL32, stronger effect = lower value",0.597 (active)
same,normalized growth,"locus YJR066W, strain TOR1, stronger effect = lower value",0.883 (inactive)
